For seven compounds, outcome and AC50 results are on record in PubChem BioAssay (EPA / NIEHS).

Several values for one entry are separate records, joined by “and”; a condition that tells them apart may be missing. Equal values may be shown once. Activity calls are given as the source filed them. Rule for the calls: active = hit-call score of the fitted dose curve at least 0.9, where 1 is the maximum; inactive = score below 0.9.

Experiment [1] in a line: ATG_GLI_CIS: Attagene CIS-FACTORIAL HepG2 Assay for human Zinc Finger Protein GLI1 (AID 2282945). Conditions: HepG2, Attagene cis-factorial reporter mRNA, GLI element; actives raise or lower the signal. The method in brief: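 HepG2 cells transiently transfected with cis-promoter multiplexed reporter units report endogenous transcription factor activity. After 24 h chemical exposure, reporter mRNA was quantified by RT-PCR, 6-FAM labelling, HpaI digestion and capillary electrophoresis, with bidirectional fitting against DMSO.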

The nature of experiment [2]: ATG_GRE_CIS: Attagene CIS-FACTORIAL HepG2 Assay for human Glucocorticoid Response Elements (GRE) (AID 2282947). Conditions: HepG2 GRE cis-reporter, Attagene multiplex mRNA; actives raise or lower the signal. The method, boiled down: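 HepG2, transient cis-reporter transfection, 24 h. Reporter mRNA: RT-PCR then CE, fluorescence. Fit both directions vs DMSO.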
Experiment [3] in a line: ATG_ISRE_CIS: Attagene CIS-FACTORIAL HepG2 Assay for human Interferon Regulatory Factor 1 (IRF1) binding to an Interferon-Stimulated Response Element (ISRE) (AID 2282948). Conditions: HepG2 ISRE cis-reporter (Attagene), mRNA transcription readout; actives raise or lower the signal. The method, boiled down:
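Multiplexed mRNA reporter readout in human liver HepG2 cells: cis-element-driven reporters transfected, compound added for 24 h, transcripts amplified, fluorescently labelled and sized by capillary electrophoresis; curve fitting bidirectional against DMSO.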

Experiment [4] is described as follows: ATG_M_32_CIS: Attagene CIS-FACTORIAL HepG2 Assay for M32 Transcription Factor (Internal Marker) (AID 2282949).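 Note: background control marker of the multiplexed CIS panel rather than a real target.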 The following applies: HepG2 Attagene cis-factorial M32 reporter, mRNA; actives raise or lower the signal. The method, boiled down: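 Transient MRTU transfection of HepG2; 24 h compound treatment; TriZol RNA, oligo(dT) RT, reporter PCR, 6-FAM primer extension, HpaI cut, CE. Gain/loss of signal vs DMSO.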

The nature of experiment [5]: ATG_M_06_CIS: Attagene CIS-FACTORIAL HepG2 Assay for M06 Transcription Factor (Internal Marker) (AID 2282950). The following applies: HepG2 Attagene CIS-FACTORIAL M06 internal marker reporter; actives raise or lower the signal. The method, boiled down: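 Steps: transfect HepG2 with multiplexed cis-element reporter constructs; dose chemical 24 h; extract RNA with DNase treatment; reverse-transcribe, PCR-amplify, 6-FAM label, HpaI digest; separate fragments by capillary electrophoresis. Activity fitted both directions versus DMSO.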

In experiment [6] the target is Hypoxia-inducible factor 1-alpha (Homo sapiens) (UniProt Q16665). In words: ATG_HIF1a_CIS: Attagene CIS-FACTORIAL HepG2 Assay for human Hypoxia Inducible Factor 1 (HIF1A) (AID 2282951). Conditions: HepG2 Attagene cis-factorial HIF1a reporter transcription; actives raise or lower the signal. The method in brief:
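Measures endogenous transcription-factor activity through cis-regulated reporter mRNA in HepG2. Cells dosed 24 h; transcripts quantified by RT-PCR with 6-FAM-labelled products separated by capillary electrophoresis; DMSO serves as negative control.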

The target in experiment [7] is Hepatocyte nuclear factor 6 (Homo sapiens) (UniProt Q9UBC0). Description: ATG_HNF6_CIS: Attagene CIS-FACTORIAL HepG2 Assay for human Hepatocyte Nuclear Factor 6 (HNF6) (AID 2282952). Conditions: HepG2 Attagene cis-factorial HNF6 reporter transcription; actives raise or lower the signal. The method in brief:
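Using cis-element reporters in HepG2 liver cells, the assay tracks endogenous factor-driven transcription 24 h post-dosing. Signal comes from 6-FAM-labelled, HpaI-digested RT-PCR fragments, with gain or loss scored against DMSO.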

In experiment [8] the target is Heat shock factor protein 1 (Homo sapiens) (UniProt Q00613). In words: ATG_HSE_CIS: Attagene CIS-FACTORIAL HepG2 Assay for human Heat Shock Transcription Factor 1 (HSE) (AID 2282953). The following applies: HepG2 HSE cis-reporter, Attagene RNA transcription; actives raise or lower the signal. The method in brief: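 Cells were transfected with cis-element-driven reporter constructs, dosed for 24 h, then total RNA was reverse-transcribed and reporter cDNA amplified, FAM-labelled and digested with HpaI. Fragments were resolved by capillary electrophoresis; gain or loss was fitted against DMSO.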
Sequence of Heat shock factor protein 1 (Homo sapiens) (Q00613 whole entry, looked up, the tested form may be a part): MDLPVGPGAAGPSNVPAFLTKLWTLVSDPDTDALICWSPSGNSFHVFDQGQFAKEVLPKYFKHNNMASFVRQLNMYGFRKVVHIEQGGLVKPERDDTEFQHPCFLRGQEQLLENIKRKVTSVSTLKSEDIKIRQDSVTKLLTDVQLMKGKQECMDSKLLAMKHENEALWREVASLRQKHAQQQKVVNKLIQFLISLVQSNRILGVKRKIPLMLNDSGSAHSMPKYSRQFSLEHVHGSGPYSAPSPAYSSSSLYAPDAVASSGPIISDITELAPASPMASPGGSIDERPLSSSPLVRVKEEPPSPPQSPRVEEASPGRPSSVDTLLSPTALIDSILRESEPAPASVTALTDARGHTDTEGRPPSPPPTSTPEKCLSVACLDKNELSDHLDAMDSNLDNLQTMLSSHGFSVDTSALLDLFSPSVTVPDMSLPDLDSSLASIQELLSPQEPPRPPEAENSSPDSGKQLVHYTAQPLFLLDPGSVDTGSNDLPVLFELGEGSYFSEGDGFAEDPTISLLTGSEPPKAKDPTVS

A short description of experiment [9]: ATG_MRE_CIS: Attagene CIS-FACTORIAL HepG2 Assay for human Metal Responsive Element (MRE) (AID 2282954). The following applies: HepG2 MRE cis-reporter transcription, Attagene multiplex; actives raise or lower the signal. The method, boiled down:
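Readout: capillary electrophoresis of 6-FAM-labelled, HpaI-digested RT-PCR reporter products. System: HepG2 cells carrying transient multiplexed cis reporters, dosed 24 h. Analysis: bidirectional fit, DMSO baseline.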

A short description of experiment [10]: ATG_PBREM_CIS: Attagene CIS-FACTORIAL HepG2 Assay for human Phenobarbital-responsive Enhancer Module (PBREM) (AID 2282955). The following applies: HepG2 PBREM cis-reporter, Attagene multiplexed transcription; actives raise or lower the signal. The method in brief: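 Fluorescence of labelled reporter cDNA fragments, resolved by capillary electrophoresis, gives mRNA induction in transfected HepG2 cells treated for 24 h; DMSO serves as negative control and baseline.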

Experiment [11] deals with Paired box protein Pax-6 (Homo sapiens) (UniProt P26367). Description: ATG_Pax6_CIS: Attagene CIS-FACTORIAL HepG2 Assay for human Paired Box 6 (PAX6) (AID 2282956). Conditions: HepG2 CIS-FACTORIAL PAX6 reporter transcription, RNA readout; actives raise or lower the signal. The method, boiled down:
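Fluorescent RT-PCR products separated by capillary electrophoresis report PAX6-linked promoter mRNA in HepG2 cells 24 h post-dose. Curves fitted bidirectionally, DMSO as negative control.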

Experiment [12] can be described thus: ATG_PXRE_CIS: Attagene CIS-FACTORIAL HepG2 Assay for human Pregnane X Receptor Element (PXRE) (AID 2282957). The following applies: HepG2 Attagene CIS-FACTORIAL PXRE reporter, mRNA; actives raise or lower the signal. The method in brief: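 Using HepG2 transfected with multiple reporter transcription units, endogenous factor-driven transcription was scored as reporter mRNA after 24 h exposure.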

The nature of experiment [13]: ATG_PPRE_CIS: Attagene CIS-FACTORIAL HepG2 Assay for human Peroxisome Proliferator-activated Response Element (PPRE) (AID 2282958). The following applies: HepG2 PPRE cis-element reporter, Attagene transcription factor profiling; actives raise or lower the signal. The method, boiled down: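 Cells are first transfected transiently with the multiplexed reporter library, then dosed for 24 h. Total RNA is reverse-transcribed, amplified, fluorescently end-labeled and HpaI-cut before capillary electrophoresis; activity is fitted bidirectionally against DMSO controls.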

Experiment [14] in a line: ATG_RORE_CIS: Attagene CIS-FACTORIAL HepG2 Assay for human RAR-related Orphan Receptor Element (RORE) (AID 2282959). The following applies: HepG2 Attagene cis-factorial RORE reporter, mRNA; actives raise or lower the signal. The method, boiled down:
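Cells were HepG2 carrying transfected cis-regulated reporter constructs, dosed for 24 hours. Total RNA was reverse-transcribed and reporter cDNA amplified, fluorescently labeled and sized by capillary electrophoresis. Activity was fitted bidirectionally relative to DMSO.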

Experiment [15] can be described thus: ATG_Sox_CIS: Attagene CIS-FACTORIAL HepG2 Assay for human SRY-box transcription factor (SOX) (AID 2282960). The following applies: HepG2 Attagene cis-factorial SOX reporter, mRNA; actives raise or lower the signal. The method, boiled down:
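Transient MRTU transfection of HepG2; 24 h compound incubation; TriZol RNA, oligo(dT) RT, PCR, 6-FAM primer extension, HpaI cut, CE. Bidirectional fit, DMSO = baseline.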

The target in experiment [16] is Transcription factor Sp1 (Homo sapiens) (UniProt P08047). In words: ATG_Sp1_CIS: Attagene CIS-FACTORIAL HepG2 Assay for human Specificity Protein 1 (Sp1) (AID 2282961). The following applies: HepG2 Sp1 cis-reporter transcription, actives raise or lower the signal. The method, boiled down: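 Endogenous Sp1 activity was gauged in human liver HepG2 cells bearing transfected reporter units under a cis-regulating promoter. After 24 h dosing, reporter mRNA was quantified by RT-PCR with capillary electrophoresis, and activity fitted bidirectionally versus DMSO.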
Sequence of Transcription factor Sp1 (Homo sapiens) (P08047 whole entry, looked up): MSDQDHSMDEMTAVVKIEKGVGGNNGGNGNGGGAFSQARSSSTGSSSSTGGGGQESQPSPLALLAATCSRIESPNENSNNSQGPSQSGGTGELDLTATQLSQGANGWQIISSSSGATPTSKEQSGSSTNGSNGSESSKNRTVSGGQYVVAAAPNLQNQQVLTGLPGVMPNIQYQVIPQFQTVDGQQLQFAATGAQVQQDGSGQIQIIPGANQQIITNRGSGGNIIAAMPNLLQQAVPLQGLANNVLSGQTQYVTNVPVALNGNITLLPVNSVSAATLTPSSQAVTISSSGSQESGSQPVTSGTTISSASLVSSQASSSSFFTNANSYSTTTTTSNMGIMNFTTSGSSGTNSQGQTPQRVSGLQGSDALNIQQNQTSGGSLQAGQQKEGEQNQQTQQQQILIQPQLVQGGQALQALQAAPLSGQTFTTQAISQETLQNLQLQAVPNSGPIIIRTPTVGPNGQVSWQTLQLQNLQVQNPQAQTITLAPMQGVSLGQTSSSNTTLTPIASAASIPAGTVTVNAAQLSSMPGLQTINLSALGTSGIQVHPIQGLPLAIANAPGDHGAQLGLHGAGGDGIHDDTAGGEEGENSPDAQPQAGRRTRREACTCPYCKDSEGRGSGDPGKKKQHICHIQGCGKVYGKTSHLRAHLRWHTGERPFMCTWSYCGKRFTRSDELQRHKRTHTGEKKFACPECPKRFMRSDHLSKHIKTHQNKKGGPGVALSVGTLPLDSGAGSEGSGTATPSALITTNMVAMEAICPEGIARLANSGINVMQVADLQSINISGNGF

A short description of experiment [17]: ATG_SREBP_CIS: Attagene CIS-FACTORIAL HepG2 Assay for human Sterol Regulatory Element Binding (SREBP) (AID 2282962). The following applies: HepG2 Attagene cis-factorial SREBP reporter, mRNA; actives raise or lower the signal. The method in brief: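 Endogenous factor activity is measured in HepG2 through multiplexed reporter units under cis-element control. Following a 24 h incubation, reporter transcripts are reverse-transcribed, PCR-amplified and sized by capillary electrophoresis; activity is fitted in both directions relative to DMSO.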

Experiment [18] has as its target Signal transducer and activator of transcription 3 (Homo sapiens) (UniProt P40763). In words: ATG_STAT3_CIS: Attagene CIS-FACTORIAL HepG2 Assay for human Signal Transducer and Activator of Transcription 3 (STAT3) (AID 2282963). The following applies: HepG2, Attagene cis-factorial STAT3 reporter transcription; actives raise or lower the signal. The method in brief:
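Uses human liver HepG2 transiently carrying cis-regulated reporter transcription units. Following 24 h dosing, reporter mRNA induction was detected by RT-PCR and capillary electrophoresis, analysed bidirectionally versus DMSO.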

A short description of experiment [19]: ATG_TA_CIS: Attagene CIS-FACTORIAL HepG2 Assay for human TA Basal Promoter (AID 2282964). Conditions: HepG2 Attagene CIS-factorial TA basal promoter reporter; actives raise or lower the signal. The method in brief:
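Steps: transfect HepG2 with MRTUs; dose 24 h; isolate RNA, DNase-treat, reverse-transcribe; PCR and FAM-label reporter cDNA; digest with HpaI 2h at 37 C; run capillary electrophoresis. Activity fitted both directions against DMSO.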

Sequence of Paired box protein Pax-6 (Homo sapiens) (P26367 whole entry, looked up): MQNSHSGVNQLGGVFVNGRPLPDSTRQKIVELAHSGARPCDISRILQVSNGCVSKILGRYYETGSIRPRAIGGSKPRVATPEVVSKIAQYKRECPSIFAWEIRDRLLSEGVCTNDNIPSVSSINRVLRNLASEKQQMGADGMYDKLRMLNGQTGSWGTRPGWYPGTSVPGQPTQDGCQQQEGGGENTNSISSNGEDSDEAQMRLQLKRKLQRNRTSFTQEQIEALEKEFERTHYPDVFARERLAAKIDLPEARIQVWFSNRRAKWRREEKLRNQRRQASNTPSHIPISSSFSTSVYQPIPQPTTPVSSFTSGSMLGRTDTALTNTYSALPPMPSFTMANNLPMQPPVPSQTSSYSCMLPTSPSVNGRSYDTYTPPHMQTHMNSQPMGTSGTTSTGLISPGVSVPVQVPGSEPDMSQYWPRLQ
Sequence of Hepatocyte nuclear factor 6 (Homo sapiens) (Q9UBC0 whole entry, looked up, the tested form may be a part): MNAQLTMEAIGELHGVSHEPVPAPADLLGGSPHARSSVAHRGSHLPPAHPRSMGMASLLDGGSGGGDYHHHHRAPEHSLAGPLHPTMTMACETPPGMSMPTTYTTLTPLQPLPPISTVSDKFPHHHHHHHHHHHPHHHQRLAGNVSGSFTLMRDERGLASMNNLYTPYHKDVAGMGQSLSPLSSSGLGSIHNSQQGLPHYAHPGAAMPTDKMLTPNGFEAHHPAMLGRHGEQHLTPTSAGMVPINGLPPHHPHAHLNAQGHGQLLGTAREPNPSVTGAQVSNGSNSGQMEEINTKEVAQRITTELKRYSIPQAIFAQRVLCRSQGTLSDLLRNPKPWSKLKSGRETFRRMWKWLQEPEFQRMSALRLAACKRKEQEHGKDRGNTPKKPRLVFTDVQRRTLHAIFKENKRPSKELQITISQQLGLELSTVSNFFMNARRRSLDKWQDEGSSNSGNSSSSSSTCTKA
Sequence of Hypoxia-inducible factor 1-alpha (Homo sapiens) (Q16665 whole entry, looked up): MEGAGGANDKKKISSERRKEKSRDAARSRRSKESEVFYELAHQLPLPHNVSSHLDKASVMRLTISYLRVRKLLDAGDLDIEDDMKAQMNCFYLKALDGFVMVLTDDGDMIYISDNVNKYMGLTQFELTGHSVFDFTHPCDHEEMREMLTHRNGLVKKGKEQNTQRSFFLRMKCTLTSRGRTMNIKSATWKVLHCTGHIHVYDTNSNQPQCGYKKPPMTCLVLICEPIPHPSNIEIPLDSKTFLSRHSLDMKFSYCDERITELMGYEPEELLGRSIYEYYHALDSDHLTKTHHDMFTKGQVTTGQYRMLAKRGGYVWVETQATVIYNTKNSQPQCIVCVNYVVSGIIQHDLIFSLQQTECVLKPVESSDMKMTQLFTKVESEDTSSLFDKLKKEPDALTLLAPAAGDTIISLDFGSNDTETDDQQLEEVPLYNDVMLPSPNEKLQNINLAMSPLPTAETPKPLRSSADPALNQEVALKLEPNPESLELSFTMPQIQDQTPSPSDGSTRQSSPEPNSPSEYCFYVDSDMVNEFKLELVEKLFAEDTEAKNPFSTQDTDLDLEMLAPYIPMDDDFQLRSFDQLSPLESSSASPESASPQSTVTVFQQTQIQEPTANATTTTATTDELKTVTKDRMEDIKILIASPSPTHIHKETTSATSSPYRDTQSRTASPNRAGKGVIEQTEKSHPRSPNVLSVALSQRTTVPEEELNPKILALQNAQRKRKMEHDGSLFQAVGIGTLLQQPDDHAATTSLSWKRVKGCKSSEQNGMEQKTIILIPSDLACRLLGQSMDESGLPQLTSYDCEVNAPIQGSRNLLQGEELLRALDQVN
Sequence of Signal transducer and activator of transcription 3 (Homo sapiens) (P40763 whole entry, looked up): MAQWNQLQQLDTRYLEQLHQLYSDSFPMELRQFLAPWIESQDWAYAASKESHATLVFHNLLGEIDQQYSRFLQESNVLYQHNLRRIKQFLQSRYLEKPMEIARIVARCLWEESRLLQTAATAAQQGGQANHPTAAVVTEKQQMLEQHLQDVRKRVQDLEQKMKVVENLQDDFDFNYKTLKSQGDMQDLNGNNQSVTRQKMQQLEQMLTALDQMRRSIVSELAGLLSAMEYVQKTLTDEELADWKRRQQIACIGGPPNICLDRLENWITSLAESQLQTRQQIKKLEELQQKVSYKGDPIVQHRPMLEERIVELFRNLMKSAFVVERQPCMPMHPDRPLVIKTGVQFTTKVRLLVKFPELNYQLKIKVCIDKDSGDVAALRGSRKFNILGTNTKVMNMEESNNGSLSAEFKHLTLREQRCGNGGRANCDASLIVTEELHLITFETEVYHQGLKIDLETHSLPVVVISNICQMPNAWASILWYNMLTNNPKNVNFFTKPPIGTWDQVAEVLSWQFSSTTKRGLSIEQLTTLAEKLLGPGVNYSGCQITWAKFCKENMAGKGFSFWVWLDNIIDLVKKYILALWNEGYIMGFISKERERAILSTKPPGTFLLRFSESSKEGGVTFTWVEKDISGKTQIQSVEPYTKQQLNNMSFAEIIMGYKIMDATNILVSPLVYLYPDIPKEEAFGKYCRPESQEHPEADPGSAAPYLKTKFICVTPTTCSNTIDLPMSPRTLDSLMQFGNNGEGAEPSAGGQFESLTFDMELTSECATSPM

As a reminder, the AC50 is the concentration giving half of the maximal activity seen. On to `CN(C)Cc1ccccc1O`, for which the outcome in [1], in experiment [2], in experiment [3], in experiment [4], in [5] and in [6] was inactive. Also, the outcome in experiment [7], in [8], in [9], in experiment [10], in [11] and in experiment [12] was inactive. Moreover, the compound was called inactive in [13], in experiment [14], in experiment [15], in [16], in experiment [17] and in [18]. Moreover, the AC50 in [19] was 165 µM (active).
Turning to `CCCCCCS`, the compound was classed as inactive in experiment [1], in experiment [2], in experiment [4], in experiment [5], in experiment [6] and in [7]. Moreover, the outcome in [8], in [9], in [10], in [11], in experiment [13] and in [14] was inactive. The call in experiment [15], in experiment [16], in experiment [17], in experiment [18] and in [19] was inactive. In addition, in experiment [3], the AC50 is 133 µM (active).
In the case of `CCO[Si](CCC(F)(F)C(F)(F)C(F)(F)C(F)(F)C(F)(F)C(F)(F)F)(OCC)OCC`, the outcome in [1], in experiment [2], in experiment [3], in [4], in [5] and in experiment [6] was inactive. Besides, the call in experiment [7], in experiment [8], in [9], in experiment [10], in experiment [11] and in [12] was inactive. The compound was classed as inactive in [13], in experiment [14], in [15], in experiment [16], in [17] and in [18]. Besides, the compound was classed as inactive in experiment [19].
Turning to `O[Si](c1ccccc1)(c1ccccc1)c1ccccc1`, the AC50 in [1] is 134 µM (active); in experiment [9] it was 33.3 µM (active); in experiment [17] it was 69.1 µM (active). Also, the compound was called inactive in experiment [2], in experiment [3], in experiment [4], in experiment [5], in [6] and in [7]. Also, the outcome in [8], in [10], in experiment [11], in experiment [13], in [14] and in experiment [15] was inactive. Besides, the compound was called inactive in [16], in [18] and in experiment [19].
Take `CCC(=O)OCCc1ccccc1`: the compound was classed as inactive in experiment [1], in [2], in experiment [3], in experiment [4], in experiment [5] and in experiment [6]. Moreover, the compound was classed as inactive in [7], in experiment [8], in [9], in experiment [10], in experiment [11] and in experiment [13]. Moreover, the compound was classed as inactive in experiment [14], in [15], in experiment [16], in [17], in experiment [18] and in experiment [19].
With `FC(F)(F)C(F)(F)C(F)(F)C(F)(F)C(F)(F)C(F)(F)C(F)(F)C(F)(F)CCS`, the call in [1], in [2], in experiment [3], in [4], in [5] and in experiment [6] was inactive. For the same compound, the compound was called inactive in experiment [7], in experiment [8], in experiment [9], in experiment [10], in experiment [11] and in experiment [12]. In addition, the call in experiment [13], in [14], in experiment [15], in [16], in experiment [17] and in experiment [18] was inactive. In experiment [19], the outcome was inactive.
`O=S(=O)(O)c1ccc2ccccc2c1`: the result in experiment [1], in experiment [3], in experiment [4], in experiment [5], in experiment [6] and in experiment [7] was inactive. The compound was classed as inactive in [8], in experiment [9], in experiment [11], in [13], in experiment [15] and in [16]. The call in experiment [17], in experiment [18] and in experiment [19] was inactive. Further, the AC50 in experiment [12] is 11.2 µM (active) and 91 µM (active).
